# Measurements: the supplement of paper PMC11732987, “Enantioselective OTUD7B fragment discovery through chemoproteomics screening and high-throughput optimisation” (Communications Chemistry, 2025)
# Unmarked numbers belong to inactive results.
# Tests used:
# Test in all cases: log2 ratio of Biotin-Ahx-Ub-VS probe labelling (fragment/DMSO); higher = less target engagement (more negative = stronger competition), active = hit call of the paper (q ≤ 0.05, log2 ratio ≤ -1)
# Conditions in all cases: compound concentration: 200 uM; treatment time: 3 h
# [1] = biological target: T1, OTUD6B (UniProt Q8N6M0)
# T1 sequence (whole entry): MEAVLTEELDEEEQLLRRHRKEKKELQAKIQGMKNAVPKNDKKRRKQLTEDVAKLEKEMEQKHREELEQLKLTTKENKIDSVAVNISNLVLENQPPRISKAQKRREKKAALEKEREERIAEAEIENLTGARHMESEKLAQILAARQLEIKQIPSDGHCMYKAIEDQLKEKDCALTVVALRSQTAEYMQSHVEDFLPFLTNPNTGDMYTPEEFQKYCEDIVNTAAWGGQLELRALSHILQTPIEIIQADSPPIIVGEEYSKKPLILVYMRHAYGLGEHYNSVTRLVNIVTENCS
# How it was run: (§1)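 Triplicate samples of HEK293T lysate, 495 µg each, received fragment at 200 µM or vehicle for 3 h, followed by Biotin-Ahx-Ub-VS (0.5 µM final) for 1 h. After NeutrAvidin enrichment of labelled DUBs and LysC/trypsin digestion, peptides were run by diaPASEF LC-MS/MS. The values are average log2 fragment/vehicle ratios from global-median-normalised Spectronaut label-free quantities, tested by unpaired t-test on proteins having ≥2 unique peptides.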
# [2] = biological target: T2, OTUD7B (UniProt Q6GQQ9)
# T2 sequence (whole entry): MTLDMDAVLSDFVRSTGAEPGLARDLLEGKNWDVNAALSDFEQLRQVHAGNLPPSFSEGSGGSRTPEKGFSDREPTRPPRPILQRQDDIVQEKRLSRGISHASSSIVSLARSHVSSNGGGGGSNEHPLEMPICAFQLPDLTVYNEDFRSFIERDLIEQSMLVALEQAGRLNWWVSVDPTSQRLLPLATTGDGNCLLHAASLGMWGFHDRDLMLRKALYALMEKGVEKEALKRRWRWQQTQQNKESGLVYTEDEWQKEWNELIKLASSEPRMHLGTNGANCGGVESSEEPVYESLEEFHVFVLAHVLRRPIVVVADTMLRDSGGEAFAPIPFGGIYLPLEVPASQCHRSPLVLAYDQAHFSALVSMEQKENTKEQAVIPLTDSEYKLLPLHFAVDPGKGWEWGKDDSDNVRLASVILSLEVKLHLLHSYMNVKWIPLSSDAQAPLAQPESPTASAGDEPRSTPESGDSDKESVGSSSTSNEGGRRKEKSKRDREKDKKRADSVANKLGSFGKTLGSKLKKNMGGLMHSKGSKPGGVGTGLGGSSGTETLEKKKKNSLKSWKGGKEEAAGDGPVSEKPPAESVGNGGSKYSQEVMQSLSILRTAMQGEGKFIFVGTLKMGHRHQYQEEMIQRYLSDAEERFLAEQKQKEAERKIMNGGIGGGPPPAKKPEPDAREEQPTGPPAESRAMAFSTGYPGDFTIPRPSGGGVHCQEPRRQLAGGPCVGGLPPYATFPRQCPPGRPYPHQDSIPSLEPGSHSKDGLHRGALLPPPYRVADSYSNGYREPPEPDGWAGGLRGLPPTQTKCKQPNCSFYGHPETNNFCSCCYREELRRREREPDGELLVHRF
# How it was run: as §1
# [3] = biological target: PRPF8 (UniProt Q6P2Q9)
# How it was run: as §1
# [4] = biological target: T3, PSMD7 (UniProt P51665)
# T3 sequence (whole entry): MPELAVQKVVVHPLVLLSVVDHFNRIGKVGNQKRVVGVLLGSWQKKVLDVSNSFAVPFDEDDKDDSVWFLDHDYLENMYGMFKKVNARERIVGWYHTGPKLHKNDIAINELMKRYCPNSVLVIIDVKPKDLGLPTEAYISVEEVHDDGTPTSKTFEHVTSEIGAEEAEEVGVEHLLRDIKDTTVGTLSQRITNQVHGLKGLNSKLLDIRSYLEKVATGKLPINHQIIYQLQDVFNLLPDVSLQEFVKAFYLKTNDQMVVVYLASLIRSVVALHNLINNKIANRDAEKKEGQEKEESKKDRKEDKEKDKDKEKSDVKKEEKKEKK
# How it was run: as §1
# [5] = biological target: UCHL1 (UniProt P09936)
# Chain of UCHL1 (P09936 whole entry, looked up): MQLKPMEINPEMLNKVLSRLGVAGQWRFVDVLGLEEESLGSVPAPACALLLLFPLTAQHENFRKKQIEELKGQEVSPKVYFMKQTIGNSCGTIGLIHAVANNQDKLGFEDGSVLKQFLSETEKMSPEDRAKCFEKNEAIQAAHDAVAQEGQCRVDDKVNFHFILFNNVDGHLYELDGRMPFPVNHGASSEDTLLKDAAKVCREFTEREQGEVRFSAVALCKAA
# How it was run: as §1
# [6] = biological target: T4, UCHL3 (UniProt P15374)
# T4 sequence (whole entry): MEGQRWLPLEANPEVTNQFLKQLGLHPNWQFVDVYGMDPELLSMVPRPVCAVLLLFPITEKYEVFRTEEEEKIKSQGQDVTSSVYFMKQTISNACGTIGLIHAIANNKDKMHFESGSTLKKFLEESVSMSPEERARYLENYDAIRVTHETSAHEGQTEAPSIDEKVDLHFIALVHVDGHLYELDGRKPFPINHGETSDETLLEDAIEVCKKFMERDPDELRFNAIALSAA
# How it was run: as §1
# [7] = biological target: T5, UCHL5 (UniProt Q9Y5K5)
# T5 sequence (whole entry): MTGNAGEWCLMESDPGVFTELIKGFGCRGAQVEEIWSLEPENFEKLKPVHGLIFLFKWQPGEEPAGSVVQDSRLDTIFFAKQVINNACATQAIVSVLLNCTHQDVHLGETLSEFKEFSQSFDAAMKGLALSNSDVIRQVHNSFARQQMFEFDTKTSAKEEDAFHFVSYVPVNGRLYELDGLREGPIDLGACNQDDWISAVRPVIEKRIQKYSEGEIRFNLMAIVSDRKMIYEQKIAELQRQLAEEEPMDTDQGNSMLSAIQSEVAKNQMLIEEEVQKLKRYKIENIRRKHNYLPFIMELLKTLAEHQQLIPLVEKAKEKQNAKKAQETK
# How it was run: as §1
# [8] = biological target: USP10 (UniProt Q14694)
# Chain of USP10 (Q14694 whole entry): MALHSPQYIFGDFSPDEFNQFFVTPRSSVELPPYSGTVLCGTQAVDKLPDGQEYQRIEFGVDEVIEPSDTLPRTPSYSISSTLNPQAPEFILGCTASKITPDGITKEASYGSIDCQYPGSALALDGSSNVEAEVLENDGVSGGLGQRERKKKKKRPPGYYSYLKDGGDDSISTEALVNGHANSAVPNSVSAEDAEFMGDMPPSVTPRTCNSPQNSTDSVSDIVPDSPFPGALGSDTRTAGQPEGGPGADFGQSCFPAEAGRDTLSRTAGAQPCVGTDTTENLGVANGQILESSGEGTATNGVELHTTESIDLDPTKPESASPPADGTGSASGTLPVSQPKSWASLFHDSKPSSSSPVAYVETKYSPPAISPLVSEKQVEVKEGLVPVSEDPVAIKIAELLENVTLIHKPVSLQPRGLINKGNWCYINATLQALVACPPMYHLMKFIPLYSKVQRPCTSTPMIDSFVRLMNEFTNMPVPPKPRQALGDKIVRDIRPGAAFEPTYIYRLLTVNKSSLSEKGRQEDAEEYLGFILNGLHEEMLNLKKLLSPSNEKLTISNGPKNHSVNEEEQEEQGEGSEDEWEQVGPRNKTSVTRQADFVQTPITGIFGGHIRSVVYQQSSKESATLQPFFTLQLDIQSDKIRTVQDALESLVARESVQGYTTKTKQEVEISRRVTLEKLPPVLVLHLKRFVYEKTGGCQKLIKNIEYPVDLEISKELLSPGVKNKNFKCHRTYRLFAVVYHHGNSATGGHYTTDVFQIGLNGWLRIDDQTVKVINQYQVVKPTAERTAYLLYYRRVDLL
# How it was run: as §1
# [9] = biological target: T6, USP15 (UniProt Q9Y4E8)
# T6 sequence (whole entry): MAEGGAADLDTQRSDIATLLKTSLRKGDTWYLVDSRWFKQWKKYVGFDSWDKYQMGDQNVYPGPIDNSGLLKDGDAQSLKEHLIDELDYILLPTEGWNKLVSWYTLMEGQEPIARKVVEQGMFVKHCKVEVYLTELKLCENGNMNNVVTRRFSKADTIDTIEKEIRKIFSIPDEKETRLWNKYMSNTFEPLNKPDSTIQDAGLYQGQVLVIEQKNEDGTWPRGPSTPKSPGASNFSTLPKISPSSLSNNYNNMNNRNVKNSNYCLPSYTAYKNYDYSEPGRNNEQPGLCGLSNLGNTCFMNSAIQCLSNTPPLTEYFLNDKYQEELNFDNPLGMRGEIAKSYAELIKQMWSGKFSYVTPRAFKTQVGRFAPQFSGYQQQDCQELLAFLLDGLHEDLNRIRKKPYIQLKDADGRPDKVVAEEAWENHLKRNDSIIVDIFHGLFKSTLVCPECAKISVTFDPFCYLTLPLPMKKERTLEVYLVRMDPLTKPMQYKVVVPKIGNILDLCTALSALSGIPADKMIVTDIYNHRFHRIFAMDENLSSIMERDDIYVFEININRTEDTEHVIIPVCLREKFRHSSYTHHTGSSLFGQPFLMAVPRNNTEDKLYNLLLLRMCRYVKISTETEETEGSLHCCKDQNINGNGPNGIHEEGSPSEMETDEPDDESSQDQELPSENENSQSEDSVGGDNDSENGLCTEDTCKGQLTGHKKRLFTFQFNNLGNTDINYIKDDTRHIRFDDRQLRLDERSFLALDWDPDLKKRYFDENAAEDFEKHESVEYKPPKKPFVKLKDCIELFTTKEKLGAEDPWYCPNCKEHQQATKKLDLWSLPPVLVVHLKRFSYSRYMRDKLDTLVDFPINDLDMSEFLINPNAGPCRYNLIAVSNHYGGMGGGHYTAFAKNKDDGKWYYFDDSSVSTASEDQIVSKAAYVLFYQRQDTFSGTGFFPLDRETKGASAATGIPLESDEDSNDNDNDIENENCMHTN
# How it was run: as §1
# [10] = biological target: USP16 (UniProt Q9Y5T5)
# Chain of USP16 (Q9Y5T5 whole entry, looked up): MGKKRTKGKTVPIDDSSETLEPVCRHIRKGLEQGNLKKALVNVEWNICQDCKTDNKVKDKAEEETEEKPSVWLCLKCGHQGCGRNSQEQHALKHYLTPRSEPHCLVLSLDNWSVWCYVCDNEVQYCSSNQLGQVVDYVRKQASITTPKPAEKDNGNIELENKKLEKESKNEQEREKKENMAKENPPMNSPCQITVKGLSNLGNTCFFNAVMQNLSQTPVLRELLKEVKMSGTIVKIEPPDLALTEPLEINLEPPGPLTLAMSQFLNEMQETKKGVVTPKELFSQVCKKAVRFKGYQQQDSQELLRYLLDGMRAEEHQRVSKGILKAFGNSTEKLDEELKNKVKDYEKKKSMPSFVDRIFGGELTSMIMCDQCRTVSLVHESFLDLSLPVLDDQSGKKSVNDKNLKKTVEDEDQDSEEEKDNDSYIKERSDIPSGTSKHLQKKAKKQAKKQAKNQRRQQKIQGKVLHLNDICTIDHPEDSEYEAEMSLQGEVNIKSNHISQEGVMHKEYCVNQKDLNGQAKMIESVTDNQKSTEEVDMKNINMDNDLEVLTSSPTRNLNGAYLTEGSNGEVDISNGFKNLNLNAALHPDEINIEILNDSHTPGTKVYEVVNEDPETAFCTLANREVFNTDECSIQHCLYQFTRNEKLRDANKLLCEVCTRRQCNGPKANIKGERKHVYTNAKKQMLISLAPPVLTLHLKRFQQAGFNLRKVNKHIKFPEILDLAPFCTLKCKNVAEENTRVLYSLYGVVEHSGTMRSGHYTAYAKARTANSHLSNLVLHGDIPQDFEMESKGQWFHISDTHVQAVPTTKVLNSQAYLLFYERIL
# How it was run: as §1
Structure (SMILES),log2 ratio of Biotin-Ahx-Ub-VS probe labelling [1],log2 ratio of Biotin-Ahx-Ub-VS probe labelling [2],log2 ratio of Biotin-Ahx-Ub-VS probe labelling [3],log2 ratio of Biotin-Ahx-Ub-VS probe labelling [4],log2 ratio of Biotin-Ahx-Ub-VS probe labelling [5],log2 ratio of Biotin-Ahx-Ub-VS probe labelling [6],log2 ratio of Biotin-Ahx-Ub-VS probe labelling [7],log2 ratio of Biotin-Ahx-Ub-VS probe labelling [8],log2 ratio of Biotin-Ahx-Ub-VS probe labelling [9],log2 ratio of Biotin-Ahx-Ub-VS probe labelling [10]
O=C(CCl)NCc1cccc(F)c1,-0.0396,-0.597,-0.208,-0.138,-1.24 (active),0.227,-0.0221,-0.156,-0.273,-0.133
CC(C)n1nccc1NC(=O)CCl,-0.189,-2.07 (active),-0.0737,-0.278,-1.45 (active),0.181,-0.327,0.0851,-0.314,-0.153
Cc1nnc(C(NC(=O)CCl)c2ccccc2)n1C (stereo not given),0.622,0.355,-0.283,0.357,0.102,0.364,0.534,0.157,0.629,-0.384
CNC(=O)Cn1cc(NC(=O)CCl)cn1,-0.476,-0.454,1e-05,-0.0882,-1.59 (active),0.189,-0.399,-0.209,-0.375,-0.148
O=C(CCl)N1CCOC(CCc2ccccc2)C1 (stereo not given),-0.215,-0.71,-0.0352,-0.432,-1.46 (active),-0.025,-0.22,-0.258,-0.374,-0.411
CN(C)C(=O)c1ccc(NC(=O)CCl)cc1,-0.253,-0.664,-0.106,-0.259,-1.46 (active),-0.282,-0.194,-0.0447,0.0049,-0.712
O=C(CCl)N1CCC(c2ccn[nH]2)C1 (stereo not given),-0.234,-0.648,-0.154,-0.294,-0.579,-0.0683,-0.213,-0.079,-0.555,-0.161
